This is part of a sample that, as a whole, favours compounds with a hit. Of some 83,000 tested, about 20% had one in any assay.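 Note: values are percent growth. 100 is the growth of untreated cells, values between 100 and 0 indicate rising inhibition; between -100 and 0 indicates cell death.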 A number with no mark means an inactive call. Active and inactive are the calls of the source. How the source made its calls: active means growth percent below 10; inactive means the rest.
What was measured:
Experiment in all cases: NCI-60 one-dose screen, 48 h (100 = growth as untreated, 0 = no growth, -100 = all killed)
Details in all cases: 10 µM unless noted
[1] = test system: NCI-H23 lung
[2] = test system: NCI-H226 lung
[3] = test system: NCI-H322M lung
[4] = test system: HOP-62 NSCLC
[5] = test system: NCI-H460 lung
[6] = test system: NCI-H522 lung
[7] = test system: A549/ATCC NSCLC
[8] = test system: 786-0 renal
[9] = test system: COLO 205 colon
[10] = test system: DU-145 prostate
[11] = test system: K-562 leukemia
[12] = test system: MALME-3M melanoma
[13] = test system: MDA-MB-231 breast
[14] = test system: RXF 393 renal
[15] = test system: SF-268 CNS
[16] = test system: SF-295 CNS
[17] = test system: SF-539 CNS
[18] = test system: UACC-257 melanoma
[19] = test system: M14 melanoma

Compound	growth [1]	growth [2]	growth [3]	growth [4]	growth [5]	growth [6]	growth [7]	growth [8]	growth [9]	growth [10]	growth [11]	growth [12]	growth [13]	growth [14]	growth [15]	growth [16]	growth [17]	growth [18]	growth [19]
COc1cc(OC)c2c3nc4cc(C)c(C)cc4nc3n(CCN(C)C)c2c1	67.4%	72.4%	73.3%	70.9%	53.7%	56.2%	8.98% (active)	50.7%	48.4%	60.4%	1.64% (active)	-36.1% (active)	38%	-18.4% (active)	86.2%	53.7%	-83.5% (active)	101%	47.9%
O=C1c2c(c3c4cc(F)ccc4oc3c3[nH]c4ccc(Br)cc4c23)C(=O)N1O	7.64% (active)	61.8%	79.4%	19.4%	5.53% (active)	-18% (active)	69.2%	15.5%	67.9%	24.6%	40.3%	7.44% (active)	66.4%	29.2%	2.64% (active)	20%	-10.9% (active)	88.5%	14.3%
CN(C)c1nc(NCCNS(=O)(=O)c2ccc(C3=Nc4c(N)nc(N)nc4NC(c4ccccc4)C3)cc2)nc(Nc2ccc(F)cc2)n1 (stereo not drawn)	58.6%	52.8%	58.4%	81.1%	25.9%	43.1%	56.4%	29.7%	44%	58%	7.64% (active)	36.6%	20.7%	13.4%	46.9%	42.6%	-7.62% (active)	70.8%	49.4%
Cn1cc(-c2cc(N)n3nc(-c4c[nH]c5ccccc45)cc3n2)c2cccnc21	47.6%	71.2%	44.7%	62.6%	2.29% (active)	31.3%	51.7%	-81.3% (active)	40.2%	38.2%	6.08% (active)	-27.3% (active)	-9.34% (active)	29.6%	81.6%	-4.84% (active)	-81.5% (active)	92.3%	-48.1% (active)
Cc1cccc(-c2nc(Nc3ccc(C)c(S(N)(=O)=O)c3)c3ccccc3n2)c1	12.9%	41.9%	34%	76.1%	19%	-30.5% (active)	26.5%	10.8%	37.8%	53.2%	7.2% (active)	46.6%	10.9%	22.6%	50.9%	5.63% (active)	9.73% (active)	76.4%	31.4%
CN(C)c1nc(NCCNS(=O)(=O)c2ccc(C(=O)/C=C/c3ccc(C(F)(F)F)cc3)cc2)nc(Nc2ccc(F)cc2)n1	-5.94% (active)	-48.9% (active)	27.7%	68.7%	-19.6% (active)	-79.7% (active)	10.1%	-75.7% (active)	-47.5% (active)	6.99% (active)	-1.07% (active)	-2.41% (active)	-74.2% (active)	-81.4% (active)	21.6%	-14.6% (active)	-97.5% (active)	23.7%	-48.3% (active)
Cn1cc(-c2cc(N)n3nc(-c4cn(C)c5ncc(Br)cc45)cc3n2)c2cc(Br)cnc21	-31.1% (active)	78%	69.1%	48.3%	-65.6% (active)	51.2%	-22.3% (active)	-40.8% (active)	12.3%	5.43% (active)	-41.6% (active)	-66.6% (active)	6.75% (active)	23.1%	50%	-63.5% (active)	-83.4% (active)	60.3%	-64.7% (active)
CN(C)c1nc(NCCNS(=O)(=O)c2ccc(C3=Nc4c(N)nc(N)nc4NC(c4ccc(C(F)(F)F)cc4)C3)cc2)nc(Nc2ccc(F)cc2)n1 (stereo not drawn)	31.5%	24.3%	46.7%	56.1%	-7.38% (active)	5.71% (active)	45.8%	-35.4% (active)	-83.5% (active)	26.9%	1.59% (active)	-36.8% (active)	-37.4% (active)	-11.9% (active)	28%	20.8%	-65.4% (active)	43%	7.55% (active)
COc1ccc(-c2ccnc(SCc3cc4ccccc4[nH]c3=O)n2)cc1	76.1%	63.5%	82.5%	32.3%	33.6%	46.9%	61%	71%	77.5%	81.2%	11.1%	65.9%	59.1%	40.2%	87.7%	50.3%	50%	79.5%	44.8%
Cc1cc2nc3c4ccccc4n(CC4=NCCN4)c3nc2cc1C	-56% (active)	23.9%	22.3%	-72.5% (active)	-84.1% (active)	2.32% (active)	-85.2% (active)	-97% (active)	43.8%	2.14% (active)	-13.1% (active)	-92.7% (active)	-43.2% (active)	-67.2% (active)	40.7%	-74.8% (active)	-94.2% (active)	-44.4% (active)	-79.2% (active)
Cc1nc(Nc2ncc(C(=O)Nc3c(C)cccc3Cl)s2)cc(N2CCN(CCCNC(=O)COc3ccc(C4CCC(=O)NC4=O)cc3)CC2)n1 (stereo not drawn)	68.8%	68.5%	20.8%	35.4%	95.8%	17%	33.4%	14.4%	10.3%	41.9%	9.96% (active)	91.6%	-4.03% (active)	-51.2% (active)	43.6%	48.3%	7.74% (active)	77.9%	60.2%
COc1cc2c3c(n(CCCN4CCC[C@@H]4CO)c(=O)c2cc1OC)-c1cc2c(cc1C3=O)OCO2	-85.7% (active)	-66.5% (active)	-96.5% (active)	-53.3% (active)	-71.8% (active)	-82.1% (active)	-83.3% (active)	-86.3% (active)	-68.3% (active)	-100% (active)	2.24% (active)	-85.6% (active)	-93.3% (active)	-66.5% (active)	-60.8% (active)	-86% (active)	-98.2% (active)	71.2%	-85.9% (active)

Reference: PubChem BioAssay (NCI)
